HepG2 viability = qHTS for Inhibitors of TGF-b: Cytotox Counterscreen | HepG2 CAGA-GFP viability, ATP luminescence, 18 h | Potency, µM (highest dose often 46.1 µM), most hits filed as cytotoxic | 410,000 tested, 0.76% active
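HepG2 CAGA-GFP cells (1000/well, DMEM with 1% FBS) received compound, then TGF-beta at 500 pg/mL final, and were incubated 18 hours at 37 degrees C. Viability was read by CellTiter-Glo luminescence. Media-only wells were set as complete cell-killing and DMSO as no toxicity.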
ATXN2 expr inh = Primary qHTS for Inhibitors of ATXN expression | HEK-293 ATXN2-luciferase reporter, luminescence, 24 h | 360,000 tested, 0.72% active | Potency, µM (titrated, usually from 57 µM), usual class: inhibitors; also: nearly all actives have a fitted effect of over 55% in size
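qHTS (up to 57 uM final) was run with 24 h compound exposure of reporter cells at 37 °C. Each well was multiplexed: SteadyGlo luminescence measured ATXN2-luciferase expression after a fluorogenic Gly-Phe-AFC viability readout (25 uM final).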
ATXN viability = Viability Counterscreen for Primary qHTS for Inhibitors of ATXN expression; S2 cells (HEK-293 line with an ATXN2-luciferase reporter) viability, CellTiter-Fluor protease fluorescence, 24 h; Potency, µM (doses to about 56.7 µM), usual class: cytotoxic; 400,000 tested, 0.49% active; also: nearly all actives have a fitted effect of over 40% in size
CtBP-E1A inh = qHTS Assay for Inhibitors of the CtBP/E1A Interaction. AlphaScreen GST-E1A/His-CtBP binding, 1536-well; hits give low values. activity change, % (concentration not given with the values). 340,000 tested, 0.49% active. AID 651724, 2012; in the data active = activity change below about -65%; inconclusive = mostly about -30% to -63%
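Protein mix (5X: 125 nM each GST-E1A, His-CtBP) was incubated with pinned compound 2 h at 37 deg C in dark, in 50 mM Tris pH 8.0 buffer with 300 mM NaCl. Glutathione donor and nickel acceptor beads followed; AlphaScreen signal read after 1 h.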
Six1-Eya2 blk = qHTS Assay for Inhibitors of the Six1/Eya2 Interaction. Homeobox protein SIX1 (Homo sapiens) + Protein phosphatase EYA2 (Homo sapiens), …. AlphaScreen GST-Six1/His-Eya2 binding, biochemical; hits give low values. activity change, % (no concentration beside the values). 360,000 tested, 0.56% active. AID 651725, 2012; in the data active = activity change below about -65%; inconclusive = mostly about -30% to -63%
Target sequence (O00167 whole entry, looked up): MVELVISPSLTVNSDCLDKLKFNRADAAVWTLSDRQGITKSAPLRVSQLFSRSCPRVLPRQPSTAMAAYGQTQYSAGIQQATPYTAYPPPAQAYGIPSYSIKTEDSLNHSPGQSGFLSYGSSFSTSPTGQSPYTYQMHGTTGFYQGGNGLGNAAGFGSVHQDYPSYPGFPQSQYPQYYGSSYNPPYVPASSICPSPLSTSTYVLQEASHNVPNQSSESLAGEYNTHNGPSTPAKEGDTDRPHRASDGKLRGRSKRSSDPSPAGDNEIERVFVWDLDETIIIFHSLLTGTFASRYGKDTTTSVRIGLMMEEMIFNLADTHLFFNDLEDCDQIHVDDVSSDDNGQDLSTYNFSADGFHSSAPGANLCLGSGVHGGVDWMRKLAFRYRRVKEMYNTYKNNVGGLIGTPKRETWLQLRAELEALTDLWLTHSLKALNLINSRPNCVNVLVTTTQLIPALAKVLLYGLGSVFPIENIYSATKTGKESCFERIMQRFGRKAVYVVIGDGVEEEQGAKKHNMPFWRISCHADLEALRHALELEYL
Target sequence (Q15475 whole entry, looked up): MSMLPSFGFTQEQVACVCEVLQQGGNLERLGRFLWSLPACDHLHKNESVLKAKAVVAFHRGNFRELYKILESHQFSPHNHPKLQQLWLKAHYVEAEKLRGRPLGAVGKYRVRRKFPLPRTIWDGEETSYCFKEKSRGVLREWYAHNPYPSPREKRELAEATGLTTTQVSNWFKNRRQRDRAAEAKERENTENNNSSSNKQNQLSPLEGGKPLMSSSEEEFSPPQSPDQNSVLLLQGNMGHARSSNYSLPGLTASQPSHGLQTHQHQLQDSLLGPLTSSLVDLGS
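GST-Six1 + His-Eya2 (5X stock: 250/500 nM); Tris pH 8.0, 300 mM NaCl, 0.05% BSA, 0.02% Tween 20; GSH donor/Ni acceptor beads; 1 h 37 °C dark; AlphaScreen readout.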
TGFb SMAD3 inh = qHTS for Inhibitors of TGF-b. HepG2 CAGA-GFP TGF-b/SMAD3 reporter, GFP fluorescence, 18 h; TGF-beta stimulated, 500 pg/mL final. Potency, µM (series often up to 46.1 µM), most hits filed as inhibitors. AID 588855, 2011. 410,000 tested, 1.2% active; also: nearly all actives have a fitted effect of over 65% in size
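Per well, imaged GFP fluorescence of HEPG2 CAGA-GFP cells gives the signal; cells get compound, then TGF-beta (500 pg/mL final), 18 h at 37 degrees C; %Activity versus -TGF-beta and +DMSO controls.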
A number is an active result; i = inactive; ? = inconclusive; nt = no result shown; ! = repeats disagree. An excerpt weighted towards active compounds, which were near 2.8% of everything screened. Unless noted, calls follow the shape of the dose curve; as a rule, active = well fitted curve in the direction sought with a large enough effect; inconclusive = small, poorly fitted or top-dose-only effect, or another doubt; inactive = no such curve, though single readings can be large; an effect the other way counts as inactive or inconclusive.

SMILES	HepG2 viability	ATXN2 expr inh	ATXN viability	CtBP-E1A inh	Six1-Eya2 blk	TGFb SMAD3 inh
CCN(CC)CCOC(=O)c1ccc(NC(=O)c2nn(-c3ccc(C)cc3)c(=O)c3c2c2ccccc2n3C)cc1	3.55µM	nt	nt	nt	nt	4.47µM
CC(C)(C)c1cc(C=O)cc(C(C)(C)C)c1O	nt	i	i	nt	nt	nt
O=C(Nc1ccncc1)c1cc2ccccc2cc1O	i	i	?	i	i	12.6µM
Cn1nc([N+](=O)[O-])nc1S(C)(=O)=O	20µM	?	?	i	i	13µM
Cc1ccc(Nc2cc(C)c3ccc(O)cc3n2)cc1C	10µM	nt	i	i	i	?
CCCN1C(=O)C2(c3ccccc31)c1c(oc3ccc(F)cc3c1=O)C(=O)N2CCCOC(C)C (stereo not drawn)	i	i	i	nt	nt	i
Cc1ccc2c(c1)N(C(=O)N1CCC(C(=O)NC3CCCCCC3)CC1)CC(C)O2 (stereo not drawn)	i	nt	nt	nt	nt	i
Cc1ccc(NCc2nc3ccccc3n2CCOc2ccccc2)cc1	i	i	?	i	i	17.8µM!
Cc1cccc(-n2cc(CNCCc3nc(C)cc(C)n3)c(-c3cccc(F)c3)n2)c1	i	28.2µM	nt	i	i	11.2µM
COc1ccc(OC)c(/C=C/C(=O)Oc2ccc(C(C)=O)cc2)c1	i	i	i	-88.3	i	i
CCOC(=O)C1=C(CSc2nc3ccccc3s2)NC(=O)NC1c1ccc(OC)cc1 (stereo not drawn)	i	?	?	i	i	?
Nc1nc(Nc2ccccc2)nc(NCc2ccco2)c1[N+](=O)[O-]	i	i	?	i	i	i
O=C(CS(=O)Cc1ccco1)NC/C=C\COc1cc(CN2CCCCC2)ccn1 (stereo not drawn)	nt	i	i	nt	nt	nt
CCN(CC)CCNC(=O)c1ccc(NC(=O)c2cccc(S(=O)(=O)N3c4ccccc4CC3C)c2)cc1 (stereo not drawn)	10µM	?	?	i	i	?
CCn1c2ccccc2c2cc(NC(=O)c3cc(OC)cc(OC)c3)ccc21	i	i	?	i	i	?
COc1ccc(-c2ccc(C(=O)NCc3ccc(N4CCN(C)CC4)cc3)c3occc23)c(C)c1	11µM	?	25µM	?	?	?
COc1ccc(C(=O)/C=C/C(=O)N(CC(=O)NC2CCCCC2)CC2CCCO2)c(O)c1 (stereo not drawn)	12.6µM	3.77µM	3.98µM	i	i	?
COc1ccc(OC)c(NC(=O)c2cccc(Cn3cc(Br)c([N+](=O)[O-])n3)c2)c1	i	i	i	i	i	i
Cc1cc(C)cc(NC(=O)c2cc(S(=O)(=O)N3CCCCC3)c[nH]2)c1	i	nt	nt	nt	nt	i
CCc1cc(C(=O)N/N=C/c2ccc(O)cc2O)c2ccccc2n1	i	?	i	-97	-93	i
O=C1c2[nH]nc(-c3ccccc3O)c2C(c2cccc(O)c2)N1Cc1ccncc1 (stereo not drawn)	i	i	i	nt	nt	?
CCOc1ccc(/C=C(\C#N)C(=O)NCC2CCCO2)cc1OCC (stereo not drawn)	i	i	i	-65.6	i	i
CCOc1ccc(NC(=O)c2nc(SCc3ccccc3F)ncc2Cl)cc1	i	nt	nt	nt	nt	i
Cc1ccc(C(=O)N2CCN(c3cccc(Cl)c3)CC2)cc1-n1c(C)nc2cccnc21	i	nt	nt	nt	nt	i
CCOc1ccc(/C=N/NC(=O)c2[nH]ncc2Br)c(O)c1	i	?	i	-91.8	-82.9	i
SMILES	HepG2 viability	ATXN2 expr inh	ATXN viability	CtBP-E1A inh	Six1-Eya2 blk	TGFb SMAD3 inh
C=CC(=O)N1C/C(=C/c2ccc(Cl)cc2)C(=O)/C(=C\c2ccc(Cl)cc2)C1	5µM	2.8µM	0.89µM	i	i	2.2µM
CCn1c(CNC(=O)C23CC4CC(CC(C4)C2)C3)nnc1SCC(=O)Nc1ccc(F)cc1	i	i	i	nt	nt	?
CN1CCN(C2=C(Cl)C(=O)c3ccccc3C2=O)CC1	10µM	24µM	nt	i	i	?
CNC(=O)OCc1nc(SSC(C)(C)C)n(C)c1COC(=O)NC	i	?	nt	i	i	11.2µM
O=C(c1ccc(Cl)cc1)N1CCCCC1CCN1CCOCC1 (stereo not drawn)	i	nt	nt	nt	nt	?
CCN(CC)CCSc1nnc2c3cc(C)ccc3n(Cc3ccccc3)c2n1	i	?	16µM	i	i	?
O=C(CSc1ccccn1)N/N=C/c1cc([N+](=O)[O-])ccc1O	i	nt	?	nt	-88.5	i
C[N+](C)(C)CCCCCC[N+](C)(C)C	i	i	i	i	i	i
COc1ccc(N=C2S/C(=C\c3ccc(OCC(=O)O)cc3)C(=O)N2CCc2c[nH]c3ccccc23)cc1	i	i	i	i	-80.1	i
COc1ccccc1C(=O)N[C@@H]1c2ccccc2C2(CCN(C(=O)c3ccnn3C)CC2)[C@H]1OC	nt	nt	i	nt	nt	nt
COc1ccc(CC(N)c2csc(Nc3cc(NCCCO)ncn3)n2)cc1 (stereo not drawn)	i	?	i	-92.9	-90.6	?
CCCCCCCCCC[n+]1cccc(Br)c1	i	nt	nt	nt	nt	?
COCCNC(=O)/C(C#N)=C/c1ccc(O)c([N+](=O)[O-])c1	i	nt	i	nt	i	i
Cn1ccc2c(N3c4ccccc4CCc4ccccc43)cc3c(c21)C1CCC3C1 (stereo not drawn)	i	i	?	i	i	?
Fc1cccc(Cl)c1CNc1n[nH]c(-c2ccco2)n1	i	i	i	nt	nt	i
COc1c(O)cccc1/C=N/NC(=O)Cn1ccnc1C	i	nt	i	nt	-92.5	i
CC(C)C(N)c1csc(Nc2cc(Oc3ccccc3)ncn2)n1 (stereo not drawn)	i	i	?	?	i	i
CC(=O)O[C@H]1C[C@@H]2CC[C@H]3[C@H]4C[C@H]([N+]5(C)CCCCC5)[C@@H](OC(C)=O)[C@@]4(C)CC[C@@H]3[C@@]2(C)C[C@H]1N1CCCCC1	nt	i	nt	nt	nt	nt
COc1ccc(OC)c(/C=N/NC(=O)c2[nH]ncc2Br)c1	i	i	?	i	i	i
COc1cccc(/C=N/n2c(-c3cc(C)[nH]n3)n[nH]c2=S)c1O	i	i	i	-81.2	-68.2	i
CCCCCCNC(=O)O[C@H]1Cn2c(=O)n(CCCCCC)c(=O)n2[C@@H]2CN(S(=O)(=O)c3ccc(C)cc3)C[C@]12O	22.4µM	?	nt	i	i	?
CCOC(=O)c1c(-c2ccc(OC)cc2)csc1/N=C/C1C(=O)CCCC1=O	15.8µM	i	i	i	i	i
OCc1ccccn1	nt	i	i	nt	nt	nt
CCc1cnc2c(c1SCc1ccccc1C)c(=O)n(C)c(=O)n2C	i	i	i	nt	nt	?
Cc1ccc(C)c(S(=O)(=O)Nc2cc(SCC(=O)O)c(O)c3ccccc23)c1	i	?	28.2µM	i	i	i
CCCOc1ccc(NC(=O)CC2C(=O)N(c3ccc(OC)cc3)C(=O)N2CCc2ccncc2)cc1 (stereo not drawn)	i	nt	nt	nt	nt	i
C[C@@H]1CN([C@H](C)CO)S(=O)(=O)c2ccc(Br)cc2O[C@@H]1CN(C)Cc1ccc(-c2ccccc2)cc1	i	?	?	i	i	16µM
CN1C(=O)c2ccccc2Sc2ccc(NC(=O)Cc3c(F)cccc3Cl)cc21	i	i	?	nt	nt	10µM

High-throughput results (PubChem BioAssay)
